Results: PubChem BioAssay AID1159580 (chemical genetic matrix, 2015)
Values joined by “and” are separate entries in the source; they are usually repeats but may differ in a detail not shown here. Identical values can stand only once. Among all 5,500 compounds or so, about 2,000 (36%) were called active. Not shown: some 18% with an inconclusive outcome. Rule as the data show it: active = normalized growth mostly below about 0.91 (no sharp cut-off); inconclusive = no clear call, values can overlap the other calls; inactive = mostly above about 0.92. The list shows a part of the results.

Experiment: chemical genetic growth profiling, strain panel (AID 1159580);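 also: tested at 20 µM; growth read once vehicle control cultures reached saturation at 30 °C; 1 = growth at the plate median or of vehicle wells; lower values mean less growth of the strain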
Details: growth OD

Measured: normalized growth

CN(C)CCCN1c2ccccc2Sc2ccccc21
inactive: S. cerevisiae deletion strains, locus YJR075W, strain HOC1, stronger effect = lower value 0.995 and 1 | S. cerevisiae deletion strains, locus YKL009W, strain mrt4, stronger effect = lower value 1.02 | S. cerevisiae deletion strains, locus YKL068W, stronger effect = lower value 1.01 | S. cerevisiae deletion strains, locus YKL085W, strain MDH1 (second series), stronger effect = lower value 1 | S. cerevisiae deletion strains, locus YKL085W, strain MDH1, stronger effect = lower value 1 | S. cerevisiae deletion strains, locus YKL160W, strain elf1, stronger effect = lower value 1.04 | S. cerevisiae deletion strains, locus YKL190W, strain CNB1, stronger effect = lower value 1 | S. cerevisiae deletion strains, locus YKR001C, strain vps1, stronger effect = lower value 1.02 | S. cerevisiae deletion strains, locus YKR026C, strain gcn3, stronger effect = lower value 0.989 | S. cerevisiae deletion strains, locus YKR091W, strain srl3, stronger effect = lower value 0.984 | S. cerevisiae deletion strains, locus YLL001W, strain dnm1, stronger effect = lower value 0.978 | S. cerevisiae deletion strains, locus YLL026W, stronger effect = lower value 0.98 | S. cerevisiae deletion strains, locus YLL041C, strain sdh2, stronger effect = lower value 0.99 | S. cerevisiae deletion strains, locus YLR027C, strain aat2, stronger effect = lower value 0.999 | S. cerevisiae deletion strains, locus YLR039C, strain RIC1, stronger effect = lower value 1.19 | S. cerevisiae deletion strains, locus YLR058C, strain SHM2, stronger effect = lower value 1 | S. cerevisiae deletion strains, locus YLR102C, strain apc9, stronger effect = lower value 1.01 | S. cerevisiae deletion strains, locus YLR113W, strain HOG1, stronger effect = lower value 1.01 | S. cerevisiae deletion strains, locus YLR221C, strain rsa3, stronger effect = lower value 0.992 | S. cerevisiae deletion strains, locus YLR258W, strain gsy2, stronger effect = lower value 0.983 | S. cerevisiae deletion strains, locus YLR262C, strain YPT6 (second series), stronger effect = lower value 1.01 | S. cerevisiae deletion strains, locus YLR262C, strain YPT6, stronger effect = lower value 1.23 | S. cerevisiae deletion strains, locus YLR268W, strain sec22, stronger effect = lower value 1.01 | S. cerevisiae deletion strains, locus YLR320W, strain mms22, stronger effect = lower value 0.996 | S. cerevisiae deletion strains, locus YLR330W, strain CHS5, stronger effect = lower value 1.01 | S. cerevisiae deletion strains, locus YLR342W, strain FKS1 (second series), stronger effect = lower value 0.99 | S. cerevisiae deletion strains, locus YLR342W, strain FKS1, stronger effect = lower value 0.977 | S. cerevisiae deletion strains, locus YLR357W, strain rsc2, stronger effect = lower value 0.989 | S. cerevisiae deletion strains, locus YLR370C, strain arc18, stronger effect = lower value 1 | S. cerevisiae deletion strains, locus YLR371W, strain rom2, stronger effect = lower value 1.01 | S. cerevisiae deletion strains, locus YLR384C, strain iki3, stronger effect = lower value 0.997 | S. cerevisiae deletion strains, locus YLR418C, strain cdc73, stronger effect = lower value 0.988 | S. cerevisiae deletion strains, locus YML016C, strain PPZ1, stronger effect = lower value 1.01 | S. cerevisiae deletion strains, locus YML032C, strain rad52, stronger effect = lower value 1.01 | S. cerevisiae deletion strains, locus YML120C, strain ndi1, stronger effect = lower value 0.99 | S. cerevisiae deletion strains, locus YML124C, strain tub3, stronger effect = lower value 1.01 | S. cerevisiae deletion strains, locus YMR058W, strain fet3, stronger effect = lower value 0.982 | S. cerevisiae deletion strains, locus YMR078C, strain ctf18, stronger effect = lower value 1.01 | S. cerevisiae deletion strains, locus YMR125W, strain sto1, stronger effect = lower value 0.947 | S. cerevisiae deletion strains, locus YMR129W, stronger effect = lower value 1 | S. cerevisiae deletion strains, locus YMR205C, strain PFK2, stronger effect = lower value 1 | S. cerevisiae deletion strains, locus YMR223W, strain ubp8, stronger effect = lower value 0.999 | S. cerevisiae deletion strains, locus YMR231W, strain pep5, stronger effect = lower value 0.986 | S. cerevisiae deletion strains, locus YMR263W, strain SAP30, stronger effect = lower value 0.999 and 0.981 | S. cerevisiae deletion strains, locus YMR307W, strain GAS1, stronger effect = lower value 1.03 and 1.02 | S. cerevisiae deletion strains, locus YNL067W, strain RPL9B, stronger effect = lower value 0.988 | S. cerevisiae deletion strains, locus YNL071W, strain lat1, stronger effect = lower value 0.996 | S. cerevisiae deletion strains, locus YNL128W, strain TEP1, stronger effect = lower value 1.01 and 0.994 | S. cerevisiae deletion strains, locus YNL153C, strain GIM3, stronger effect = lower value 1.09 | S. cerevisiae deletion strains, locus YNL175C, strain NOP13, stronger effect = lower value 0.983 | S. cerevisiae deletion strains, locus YNL183C, strain NPR1, stronger effect = lower value 0.965 | S. cerevisiae deletion strains, locus YNL209W, strain ssb2, stronger effect = lower value 0.971 | S. cerevisiae deletion strains, locus YNL224C, strain SQS1, stronger effect = lower value 1.01 | S. cerevisiae deletion strains, locus YNL233W, strain BNI4, stronger effect = lower value 1.01 | S. cerevisiae deletion strains, locus YNL248C, strain rpa49, stronger effect = lower value 0.976 | S. cerevisiae deletion strains, locus YNL250W, strain rad50, stronger effect = lower value 1.01 | S. cerevisiae deletion strains, locus YNL271C, strain bni1, stronger effect = lower value 1.01 | S. cerevisiae deletion strains, locus YNL298W, strain CLA4, stronger effect = lower value 1 | S. cerevisiae deletion strains, locus YNL307C, strain MCK1, stronger effect = lower value 1.02 | S. cerevisiae deletion strains, locus YNL322C, strain KRE1 (second series), stronger effect = lower value 1.01 | S. cerevisiae deletion strains, locus YNL322C, strain KRE1, stronger effect = lower value 1 and 0.958 | S. cerevisiae deletion strains, locus YNR049C, strain mso1, stronger effect = lower value 0.996 | S. cerevisiae deletion strains, locus YNR052C, strain pop2, stronger effect = lower value 1.01 | S. cerevisiae deletion strains, locus YOL006C, strain TOP1, stronger effect = lower value 0.983 | S. cerevisiae deletion strains, locus YOL012C, strain htz1 0.964 | S. cerevisiae deletion strains, locus YOL147C, strain pex11, stronger effect = lower value 1.01 | S. cerevisiae deletion strains, locus YOR001W, strain rrp6, stronger effect = lower value 0.96 | S. cerevisiae deletion strains, locus YOR061W, strain CKA2, stronger effect = lower value 1.01 | S. cerevisiae deletion strains, locus YOR069W, strain VPS5, stronger effect = lower value 0.995 | S. cerevisiae deletion strains, locus YOR070C, strain gyp1, stronger effect = lower value 0.986 | S. cerevisiae deletion strains, locus YOR080W, strain dia2, stronger effect = lower value 1.01 | S. cerevisiae deletion strains, locus YOR083W, strain WHI5 (second series), stronger effect = lower value 0.98 | S. cerevisiae deletion strains, locus YOR083W, strain WHI5, stronger effect = lower value 0.971 | S. cerevisiae deletion strains, locus YOR106W, strain vam3, stronger effect = lower value 0.968 | S. cerevisiae deletion strains, locus YOR136W, strain idh2, stronger effect = lower value 1.02 | S. cerevisiae deletion strains, locus YOR144C, strain elg1, stronger effect = lower value 1.01 | S. cerevisiae deletion strains, locus YOR184W, strain ser1, stronger effect = lower value 1.08 | S. cerevisiae deletion strains, locus YOR231W, strain MKK1, stronger effect = lower value 0.986 | S. cerevisiae deletion strains, locus YOR265W, strain rbl2, stronger effect = lower value 1 | S. cerevisiae deletion strains, locus YOR270C, strain vph1, stronger effect = lower value 0.898 | S. cerevisiae deletion strains, locus YOR290C, strain snf2, stronger effect = lower value 1.01 | S. cerevisiae deletion strains, locus YOR316C, strain cot1, stronger effect = lower value 1.02 | S. cerevisiae deletion strains, locus YPL051W, strain arl3, stronger effect = lower value 1 | S. cerevisiae deletion strains, locus YPL055C, strain LGE1, stronger effect = lower value 1.01 | S. cerevisiae deletion strains, locus YPL078C, strain atp4, stronger effect = lower value 1.01 | S. cerevisiae deletion strains, locus YPL106C, strain sse1, stronger effect = lower value 0.999 | S. cerevisiae deletion strains, locus YPL240C, strain hsp82, stronger effect = lower value 0.985 | S. cerevisiae deletion strains, locus YPL241C, strain CIN2, stronger effect = lower value 0.999 | S. cerevisiae deletion strains, locus YPL256C, strain CLN2, stronger effect = lower value 1.01 | S. cerevisiae deletion strains, locus YPR119W, strain clb2, stronger effect = lower value 1 | S. cerevisiae deletion strains, locus YPR141C, strain kar3, stronger effect = lower value 1.01 | S. cerevisiae deletion strains, locus YPR163C, strain tif3, stronger effect = lower value 1.01 | S. cerevisiae deletion strains, locus YPR167C, strain met16, stronger effect = lower value 1.01 | S. cerevisiae deletion strains, strain wtn01, stronger effect = lower value 1.02 | S. cerevisiae strains, strain wild type, stronger effect = lower value 0.992
